According to PubChem BioAssay:
Unmarked numbers belong to inactive results. Calls of active or inactive are those of the source.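 How the source made its calls: active means z-score of at least 1.8 in each of two replicates, scored against plate mean and spread of sample wells; inactive means the rest.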

Experiment: viability rescue of complex I mutant cybrids, primary screen, cell-based, galactose medium, ATP luminescence (AID 1645843);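 further: positive z means more ATP and so rescue of galactose-driven cybrid death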
Details: complex I mutant cybrid cells, 72 h, active compounds read high

SMILES	z-score
Cc1nsc(NC(=O)NCCC2CCCCCC2)n1	-1.07
CCCC(CCC)C(=O)N1CCC(n2cc(C3CC3)nn2)CC1	-0.125
O=C(Nc1cccc(-c2cscn2)c1)c1ccc2nccnc2c1	-0.95
CCCCc1cn(C2CCN(C(=O)[C@@H]3CCCO3)CC2)nn1	-0.55
Cc1ccccc1C1CCCN(C(=O)c2cc(C(C)C)no2)C1 (configuration not stated)	2.95 (active)
CCC1(CO)CCCN(c2ncc(C(F)(F)F)cc2Cl)C1 (configuration not stated)	2.98 (active)
O=C(Nc1n[nH]c(Cc2ccccc2)n1)N1CCN(C(=O)c2ccco2)CC1	2.72 (active)
CCCC[C@@H]1C[C@@H]1C(=O)N1CCC(n2cc(CC(C)C)nn2)CC1	-0.07
COc1cccc2ccc(-c3ccc(C(=O)N(C)C)cc3)nc12	1.37
Cc1nsc(NC(=O)N2CCC(N)CC2)n1	0.04
O=C(Nc1cccc(N2CCCC2=O)c1)c1cc(C(F)(F)F)ccc1Cl	-0.405
O=C1CN(c2ncnc3sccc23)CCN1Cc1ccc(F)cc1	0.19
Cc1cc(CC(=O)Nc2cc(C)nn2C2CCCCC2)on1	0.225
Cc1ccccc1-n1cc(-c2ccnc(NCc3nnc4n3CCCC4)n2)cn1	-0.305
O=C(CC1CCCCCC1)N1CCC(n2cc(-c3ccccn3)nn2)CC1	-0.34
Cn1nc(NC(=O)Cn2ccc(-c3ccsc3)n2)c2ccccc21	0.985
COc1ccccc1CNC(=O)Nc1nnc(C)s1	4.88 (active)
